Experimental data: article PMC5540273 (PLoS ONE, 2017)

Columns and labels:
Conditions in all cases: concentration: 1 μM,replicates: in singlicate; n = 1
ERK1 = system: T1, ERK1
T1 construct: gene MAPK3

ERK2 = system: T2, ERK2
T2 construct: gene MAPK1

ERK3 = system: T3, ERK3
T3 construct: gene MAPK6

ERK4 = system: T4, ERK4
T4 construct: gene MAPK4

ERK5 = system: T5, ERK5
T5 construct: gene MAPK7

ERK8 = system: T6, ERK8
T6 construct: gene MAPK15

ERN1 = system: ERN1
FAK = system: T7, FAK
T7 construct: gene PTK2

FER = system: FER
FES = system: FES
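Further: KINOMEscan kinase panel screen.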

CN(c1ccc2c(c1)nc(NCc1ccc(F)cc1)n2C)c1ccnc(Nc2ccc(CS(C)(=O)=O)cc2)n1.Cl [GW813244]
%Inh (ERK1): 3%
%Inh (ERK2): 0%
%Inh (ERK3): 0%
%Inh (ERK4): 0%
%Inh (ERK5): 0%
%Inh (ERK8): 29%
%Inh (ERN1): 28%
%Inh (FAK): 22%
%Inh (FER): 20%
%Inh (FES): 0%

CN1CCN(CCNc2nc3cc(Oc4ccc(NC(=O)Nc5cc(C(F)(F)F)ccc5F)cc4)ccc3[nH]2)CC1.Cl.Cl [GW768504]
%Inh (ERK1): 0%
%Inh (ERK2): 0%
%Inh (ERK3): 0%
%Inh (ERK4): 0%
%Inh (ERK5): 0%
%Inh (ERK8): 69%
%Inh (ERN1): 0%
%Inh (FAK): 11%
%Inh (FER): 20%
%Inh (FES): 9%

CC(C(=O)NC1CCN(c2ccnc(Nc3ccc(F)cc3)n2)C1)c1ccc(Cl)cc1 (stereo not shown) [GSK1379713]
%Inh (ERK1): 0%
%Inh (ERK2): 0%
%Inh (ERK3): 0%
%Inh (ERK4): 0%
%Inh (ERK5): 0%
%Inh (ERK8): 0%
%Inh (ERN1): 0%
%Inh (FAK): 0%
%Inh (FER): 46%
%Inh (FES): 1%

COc1cccc(OC)c1C(=O)Nc1cccc(-c2nn3ccccc3c2-c2ccnc(Nc3cccc(F)c3)n2)c1 [GSK361065]
%Inh (ERK1): 1%
%Inh (ERK2): 6%
%Inh (ERK3): 1%
%Inh (ERK4): 9%
%Inh (ERK5): 2%
%Inh (ERK8): 3%
%Inh (ERN1): 10%
%Inh (FAK): 1%
%Inh (FER): 24%
%Inh (FES): 20%

C[C@@H](Oc1cc(-n2cnc3cc(-c4ccncc4)ccc32)sc1C(N)=O)c1ccccc1Cl [GSK479719]
%Inh (ERK1): 0%
%Inh (ERK2): 0%
%Inh (ERK3): 0%
%Inh (ERK4): 0%
%Inh (ERK5): 0%
%Inh (ERK8): 85%
%Inh (ERN1): 16%
%Inh (FAK): 0%
%Inh (FER): 13%
%Inh (FES): 18%

C[C@@H]1CCN(C(=O)N2CCCC2)C[C@@H]1N(C)c1ncnc2[nH]ccc12
%Inh (ERK1): 0%
%Inh (ERK2): 14%
%Inh (ERK3): 0%
%Inh (ERK4): 10%
%Inh (ERK5): 0%
%Inh (ERK8): 34%
%Inh (ERN1): 3%
%Inh (FAK): 97.3%
%Inh (FER): 36%
%Inh (FES): 34%

Cl.Cl.NC[C@H](CC1CCCCC1)NC(=O)c1ccc(-c2ccnc3[nH]ccc23)s1 [GSK1581428]
%Inh (ERK1): 18%
%Inh (ERK2): 31%
%Inh (ERK3): 0%
%Inh (ERK4): 0%
%Inh (ERK5): 0%
%Inh (ERK8): 78%
%Inh (ERN1): 6%
%Inh (FAK): 48%
%Inh (FER): 14%
%Inh (FES): 5%

Cn1ccc2ncnc(Oc3ccc(NC(=O)Nc4ccnc(C(F)(F)F)c4)c(Cl)c3)c21
%Inh (ERK1): 0%
%Inh (ERK2): 0%
%Inh (ERK3): 0%
%Inh (ERK4): 0%
%Inh (ERK5): 0%
%Inh (ERK8): 0%
%Inh (ERN1): 11%
%Inh (FAK): 0%
%Inh (FER): 0%
%Inh (FES): 10%

COC(=O)Nc1nc2cc(Oc3ccc(NC(=O)Nc4cc(C(F)(F)F)ccc4Cl)cc3)ccc2[nH]1.Cl [GW697465]
%Inh (ERK1): 0%
%Inh (ERK2): 0%
%Inh (ERK3): 6%
%Inh (ERK4): 0%
%Inh (ERK5): 0%
%Inh (ERK8): 90.9%
%Inh (ERN1): 0%
%Inh (FAK): 0%
%Inh (FER): 24%
%Inh (FES): 0%

CN1CCN(CCCNc2nccc(-c3c(-c4ccc(F)cc4)nn4cc(C(N)=O)ccc34)n2)CC1 [GW622475]
%Inh (ERK1): 0%
%Inh (ERK2): 2%
%Inh (ERK3): 5%
%Inh (ERK4): 36%
%Inh (ERK5): 0%
%Inh (ERK8): 0%
%Inh (ERN1): 35%
%Inh (FAK): 0%
%Inh (FER): 26%
%Inh (FES): 0%

CNC(=O)c1ccccc1Nc1nc(Nc2cccc(CS(C)(=O)=O)c2)ncc1C.O=CO [GSK1520489]
%Inh (ERK1): 46%
%Inh (ERK2): 60%
%Inh (ERK3): 35%
%Inh (ERK4): 35%
%Inh (ERK5): 0%
%Inh (ERK8): 80%
%Inh (ERN1): 58%
%Inh (FAK): 99.9%
%Inh (FER): 96%
%Inh (FES): 38%

CN(c1ccccc1CNc1nc(Nc2ccc3c(c2)CC(=O)N3)ncc1C(F)(F)F)S(C)(=O)=O
%Inh (ERK1): 68%
%Inh (ERK2): 82%
%Inh (ERK3): 0%
%Inh (ERK4): 5%
%Inh (ERK5): 24%
%Inh (ERK8): 95.8%
%Inh (ERN1): 0%
%Inh (FER): 82%
%Inh (FES): 70%

COc1cc2nccc(Nc3ccc(Oc4ccccc4)cc3)c2cc1OC.Cl [GI261656]
%Inh (ERK1): 0%
%Inh (ERK2): 0%
%Inh (ERK3): 17%
%Inh (ERK4): 0%
%Inh (ERK5): 0%
%Inh (ERK8): 0%
%Inh (ERN1): 29%
%Inh (FAK): 0%
%Inh (FER): 33%
%Inh (FES): 0%

CCN1CCN(CCCC(=O)Nc2n[nH]c3nc(-c4ccc(O)cc4)c(Br)cc23)CC1 [SB-731579]
%Inh (ERK1): 0%
%Inh (ERK2): 0%
%Inh (ERK3): 0%
%Inh (ERK4): 0%
%Inh (ERK5): 87%
%Inh (ERK8): 56%
%Inh (ERN1): 0%
%Inh (FAK): 0%
%Inh (FER): 0%
%Inh (FES): 0%

CCNCC(Cc1ccccc1)NC(=O)c1cc(Br)c(-c2ccnc3[nH]ccc23)s1.Cl.Cl (stereo not shown) [GSK1383280]
%Inh (ERK1): 19%
%Inh (ERK2): 0%
%Inh (ERK3): 4%
%Inh (ERK4): 32%
%Inh (ERK5): 0%
%Inh (ERK8): 3%
%Inh (ERN1): 12%
%Inh (FAK): 2%
%Inh (FER): 0%
%Inh (FES): 0%

NC(=O)c1ccc(-c2cc3ncnc(SCC(=O)O)c3s2)cc1
%Inh (ERK1): 0%
%Inh (ERK2): 4%
%Inh (ERK3): 0%
%Inh (ERK4): 0%
%Inh (ERK5): 0%
%Inh (ERK8): 63%
%Inh (ERN1): 0%
%Inh (FAK): 0%
%Inh (FER): 0%
%Inh (FES): 16%

CCn1c(-c2nonc2N)nc2cncc(CNC3CCNCC3)c21.Cl [SB-747651]
%Inh (ERK1): 0%
%Inh (ERK2): 0%
%Inh (ERK3): 6%
%Inh (ERK4): 0%
%Inh (ERK5): 0%
%Inh (ERK8): 16%
%Inh (ERN1): 2%
%Inh (FAK): 0%
%Inh (FER): 2%
%Inh (FES): 0%
